# Gal4-VP16 FLuc – inhibits Gal4-VP16 luciferase reporter, ROR gamma counter-screen; Drosophila S2 Gal4-VP16 UAS-luciferase, luminescence, 20 h; Potency, µM (highest dose often 53.6 µM), hits mostly inhibitors; 3.5% of 310,000 active; AID 2546;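 further: Gal4-VP16 expression switched on by copper sulfate through the metallothionein promoter; nearly all actives have a fitted effect of over 50% in size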
# RORgamma inh – inhibitors of mouse ROR gamma transcriptional activity. P51450. Drosophila S2 Gal4-RORgamma UAS-luciferase reporter, 20 h. Potency, µM (series often up to 53.6 µM), actives largely listed as inhibitors. 5.4% of 310,000 active; further: nearly all actives have a fitted effect of over 60% in size
# Target sequence (P51450 whole entry, looked up, the tested form may be a part): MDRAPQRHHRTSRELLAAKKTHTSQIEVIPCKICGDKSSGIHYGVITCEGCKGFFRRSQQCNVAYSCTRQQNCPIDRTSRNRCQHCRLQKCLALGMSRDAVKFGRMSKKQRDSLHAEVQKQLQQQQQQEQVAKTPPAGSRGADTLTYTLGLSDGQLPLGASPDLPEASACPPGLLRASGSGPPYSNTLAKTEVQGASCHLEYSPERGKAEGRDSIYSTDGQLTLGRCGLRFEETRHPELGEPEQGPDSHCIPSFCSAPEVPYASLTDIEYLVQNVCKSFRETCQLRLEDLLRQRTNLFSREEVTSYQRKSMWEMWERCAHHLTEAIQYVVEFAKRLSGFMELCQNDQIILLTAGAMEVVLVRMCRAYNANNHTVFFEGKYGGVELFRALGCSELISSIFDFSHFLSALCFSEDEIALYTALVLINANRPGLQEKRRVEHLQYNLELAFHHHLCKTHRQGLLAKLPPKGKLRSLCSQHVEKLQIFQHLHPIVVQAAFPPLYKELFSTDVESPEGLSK
#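 Luciferase reporter read in Schneider cells carrying Gal4-RORγ (mouse) and UAS-Photinus luciferase; cells given compound 1 h before 700 uM copper sulfate induction, then incubated 20 h at ambient temperature.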
# SW480 rereplic – DNA re-replication induction in SW480 cells; AID 624297; Potency, µM (doses to about 46.1 µM), hits mostly activators; SW480 DNA re-replication, Hoechst DNA content imaging, 48 h; 1.8% of 340,000 active; further: nearly all actives have a fitted effect of over 55% in size
#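 DNA re-replication was detected as more nuclei of elevated Hoechst intensity after 48 hr exposure to compound (23 nL pinned per well of 250 cells).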
# KB-V1 cytotox – kills drug-selected multidrug resistant KB-V1 cells. KB-V1 MDR cells viability, CellTiter-Glo, 72 h. Potency, µM (top dose mostly 46.1 µM), actives largely listed as cytotoxic. 3.4% of 400,000 active; further: nearly all actives have a fitted effect of over 60% in size
#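 Readout: CellTiter-Glo luminescence, 10 min after addition. Cells: KB-V1 MDR subline, 72 h at 37 degrees C with compound. Analysis: corrected, normalized data fitted to concentration-effect curves.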
# KB-3-1 tox – kills parental KB-3-1 adenocarcinoma cells. KB-3-1 viability, CellTiter-Glo ATP luminescence, 72 h. 1.4% of 400,000 active. Potency, µM (series often up to 46.1 µM), most hits filed as cytotoxic. AID 1347075; further: nearly all actives have a fitted effect of over 60% in size
#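 Here the drug-naive KB-3-1 line serves as comparator for MDR sub-line selectivity; cells received compound titrations, 72 h at 37 °C, then CellTiter-Glo readout.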
# MCF10A rerep – inducers of DNA re-replication in MCF 10A breast cells; Potency, µM (top dose mostly 46.1 µM), hits mostly activators; 2.9% of 350,000 active; AID 624296; MCF 10A DNA re-replication, Hoechst nuclear intensity, 48 h; further: nearly all actives have a fitted effect of over 50% in size
# Hits are given with their value; 0 = inactive; ? = inconclusive; - = not tested or not shown; [ ] = remark or other dose. The list is not random: actives were taken first. Their share in the collection is about 10%. The call rests on the fitted dose curve; in most records, active means well fitted curve in the direction sought with a large enough effect; inconclusive means small, poorly fitted or top-dose-only effect, or another doubt; inactive means no such curve, though single readings can be large; an effect the other way counts as inactive or inconclusive.
SMILES,Gal4-VP16 FLuc,RORgamma inh,SW480 rereplic,KB-V1 cytotox,KB-3-1 tox,MCF10A rerep
COc1cccc(OC)c1CNC(=O)CCSCc1ccccc1F,0[10 µM],0,0,0,0,0
CCCC(=O)c1ccc2c(c1)OCCO2,?,0,0,0,0,0
Cc1cccc2cc(/C=N/Nc3ccc(C(=O)O)cc3)c(Cl)nc12,0,?,0,0,0,3.7µM
CCn1c(C(=O)Nc2cc(C)cc(C)c2)cc2sc(Cl)cc21,-,-,-,?,0,-
CCN1CCOC(=O)C1CC(=O)Nc1cc(C)cc(C)c1 (configuration not stated),-,-,-,?,0,-
Cc1cccc(OCC(=O)Nc2ccc(-c3nc4cc(C)ccc4o3)c(O)c2)c1,-,-,-,0,0,-
CCCN1C(=O)C(=O)N(CC(=O)c2cc(C)n(C3CC3)c2C)C1=O,-,-,0,20.6µM,?,0
CN(C)c1ccc(-c2nn3c(-c4ccccc4Cl)nnc3s2)cc1,0,0,1µM,1.2µM,0.58µM,?
Cn1c(-c2ccccc2)cc2ccccc21,0,0,0,0,0,0
CC(C)Cn1c(=S)[nH]c2cc(C(=O)NCc3ccccc3F)ccc2c1=O,-,-,0,?,0,14.6µM
Cc1ccccc1CSCCNC(=O)c1ccccc1,0,0,0,16µM,0,0
COc1ccc(-n2nc([N+](=O)[O-])c(=NCc3ccc4c(c3)OCO4)n2O)cc1,0,0[10 µM],0,20.6µM,0,0
O=C(NCc1ccncc1)C1CCCN1S(=O)(=O)c1ccc(Cl)cc1 (configuration not stated),0,0.63µM,0,0,0,0
CCOC(=O)N1CCc2c(sc3c2c(=O)n(-c2ccccc2)c(=O)n3CC(=O)Nc2ccc(OC)cc2OC)C1,-,-,-,0,0,-
CCc1ccccc1NC(=O)Cn1nc(N2CCN(c3ccccc3OC)CC2)ccc1=O,-,-,-,0,0,-
Nc1nc(CCl)nc(Nc2ccc3ccccc3c2)n1,?,?,0,23µM,?,?
CC(=O)c1cccc(NC(=O)c2cnn(-c3ccccc3)c2C)c1,2.24µM,3.55µM,0,0,0,0
COC(=O)c1c(NC(=O)COc2ccc(C)cc2Br)sc2c1CCCC2,-,-,-,0,0,-
Clc1cccc(-c2ccc(-c3nc4ccccn4c3NCc3ccccc3)cc2)c1,-,-,?,0,0,16.4µM
S=c1[nH]nc(C2CCCCC2)n1/N=C/c1c(Cl)cccc1Cl,?,?,0,0,0,?
O=C1c2cccc(OCC(=O)N3CCCc4ccccc43)c2CCN1Cc1cccnc1,?,?,0,3.7µM,?,0
COc1ccccc1N1CCN(S(=O)(=O)c2c(C)nc3sccn3c2=O)CC1,-,-,-,?,0,-
CN1/C(=C\C=N\NC(=O)c2cccnc2)C(C)(C)c2ccccc21,0.89µM,0.5µM,0,0,0,0
Cc1ccc(NC(=S)/N=C(\N)Nc2nc(C)c3cc(C)c(C)cc3n2)cc1C,5µM,2.2µM,?,0,0,0
Cc1nn(-c2ccccc2)c(-n2cccc2)c1C(=O)NCCc1ccc(Cl)cc1,-,-,-,?,0,-
SMILES,Gal4-VP16 FLuc,RORgamma inh,SW480 rereplic,KB-V1 cytotox,KB-3-1 tox,MCF10A rerep
Cc1ccc(CCC(=O)Nc2ncc(Cc3cccc(Cl)c3Cl)s2)o1,?,35.5µM,1.16µM,0.517µM,0.116µM,?
COc1ccccc1C(=O)Nc1nc(-c2ccc(S(=O)(=O)N3CCOCC3)cc2)cs1,3.2µM,0,0,4.6µM,15µM,?
O=C(COc1cccnc1[N+](=O)[O-])Nc1cccc(Br)c1,-,-,0,0,0,0
Cc1ccc(C(NC(=O)N2CCCCC2)=C(Cl)Cl)cc1F,7.08µM,11.2µM,6.51µM,0,0,16.4µM
CC(C)C[C@H](NC(=O)c1[nH]cnc1C(=O)N[C@@H](C)C(=O)OCc1ccccc1)C(=O)OC(C)(C)C,15.8µM,7.08µM,0,0,0,0
NNC(=O)c1ccc(O)cc1O,3.16µM,1.26µM,0,0,?,0
Cc1ccn2c(c1)nc(=O)c1cc(S(=O)(=O)N3CCC(C)CC3)c(Cl)cc12,-,-,-,0,0,-
COc1ccc(Cl)cc1NS(=O)(=O)c1cccc(C(=O)NCCCN2CCOCC2)c1,-,-,-,0,0,-
O=C1NNC(=O)C1c1ccccc1,0,0,0,0,0,0
COC(=O)c1cc2sccc2n1Cc1nc(-c2cccc(Br)c2)oc1C,-,-,-,?,0,-
CN(C)c1ccc(/C=C/c2cc3ccccc3c[n+]2C)cc1,-,-,-,0,0.82µM,-
O=C(COc1ccc(Cl)cc1)Nc1ccc(C(=O)OCc2cc(=O)n3ccsc3n2)cc1,-,-,-,0,0,-
COc1cc(Cl)c(C)cc1NC(=O)CN1CCN(C(=O)C2CC2)CC1,-,-,?,20.6µM,0,0
CC1CC[C@]2(CO)CC[C@]3(C)C(=CCC4[C@@]5(C)CCC(O)C(C)(C)C5CC[C@@]43C)C2C1C (some centres not stated),0,0,-,-,-,-
Cc1cc(C)cc(-n2c(SCC(N)=O)nc3c(oc4ccccc43)c2=O)c1,-,-,-,0,0,-
CC1CN(S(=O)(=O)c2ccc(C(=O)Nc3nnc(-c4ccc5c(c4)CCCC5)o3)cc2)CC(C)O1 (configuration not stated),0.89µM,0.11µM,0,0,?,0
CCc1nn2c(-c3ccccc3OC)ccnc2c1-c1ccccc1,-,-,-,0,0,-
NC(=O)c1ccc(-c2ncc(-c3ccccc3)o2)cc1,11µM,1.8µM,0,?,0,?
CO[C@H]1COC(=O)C/C=C\[C@@H](C)COC(=O)[C@@H](OCc2ccccc2)/C=C\[C@@H]1C,0[10 µM],0[10 µM],-,-,-,-
CCc1ccccc1NC(=O)CCn1cccn1,-,-,-,?,0,-
COc1ccc(/C=N/NC(=O)c2cccc([N+](=O)[O-])c2)cc1O,?,0,?,0,0,?
COc1ccc(C(C(=O)NC2CCCC2)N(Cc2cccnc2)C(=O)Cc2cccs2)c(OC)c1 (configuration not stated),0,10µM,0,0,0,0
CCCSc1nc(N)nc2c1ncn2C1OC(CO)C(O)C1O (configuration not stated),-,-,0,0,0,0
CC1CCCCC1NC(=O)CN1CCC(NC(=O)C(C)(C)C)CC1 (configuration not stated),-,-,-,0,0,-
CCOC(=O)c1cc(C#N)c(N2CCN(C(=O)c3cccc(C(F)(F)F)c3)CC2)nc1C(F)(F)F,0,?,0,?,?,0
C=CCOC(=O)C(C(C)=O)C(NC(=O)OC)c1ccc(F)cc1 (configuration not stated),0[10 µM],0[10 µM],-,-,-,-
